Reference: the supplement of paper PMC11732987, “Enantioselective OTUD7B fragment discovery through chemoproteomics screening and high-throughput optimisation” (Communications Chemistry, 2025)
Unmarked numbers belong to inactive results.

Assays:
Test in all cases: log2 ratio of Biotin-Ahx-Ub-VS probe labelling (fragment/DMSO); higher = less target engagement (more negative = stronger competition), active = hit call of the paper (q ≤ 0.05, log2 ratio ≤ -1)
Details in all cases: compound concentration: 200 uM; treatment time: 3 h
ALG13 = target: T1, ALG13 (UniProt Q9NP73)
T1 sequence (whole entry): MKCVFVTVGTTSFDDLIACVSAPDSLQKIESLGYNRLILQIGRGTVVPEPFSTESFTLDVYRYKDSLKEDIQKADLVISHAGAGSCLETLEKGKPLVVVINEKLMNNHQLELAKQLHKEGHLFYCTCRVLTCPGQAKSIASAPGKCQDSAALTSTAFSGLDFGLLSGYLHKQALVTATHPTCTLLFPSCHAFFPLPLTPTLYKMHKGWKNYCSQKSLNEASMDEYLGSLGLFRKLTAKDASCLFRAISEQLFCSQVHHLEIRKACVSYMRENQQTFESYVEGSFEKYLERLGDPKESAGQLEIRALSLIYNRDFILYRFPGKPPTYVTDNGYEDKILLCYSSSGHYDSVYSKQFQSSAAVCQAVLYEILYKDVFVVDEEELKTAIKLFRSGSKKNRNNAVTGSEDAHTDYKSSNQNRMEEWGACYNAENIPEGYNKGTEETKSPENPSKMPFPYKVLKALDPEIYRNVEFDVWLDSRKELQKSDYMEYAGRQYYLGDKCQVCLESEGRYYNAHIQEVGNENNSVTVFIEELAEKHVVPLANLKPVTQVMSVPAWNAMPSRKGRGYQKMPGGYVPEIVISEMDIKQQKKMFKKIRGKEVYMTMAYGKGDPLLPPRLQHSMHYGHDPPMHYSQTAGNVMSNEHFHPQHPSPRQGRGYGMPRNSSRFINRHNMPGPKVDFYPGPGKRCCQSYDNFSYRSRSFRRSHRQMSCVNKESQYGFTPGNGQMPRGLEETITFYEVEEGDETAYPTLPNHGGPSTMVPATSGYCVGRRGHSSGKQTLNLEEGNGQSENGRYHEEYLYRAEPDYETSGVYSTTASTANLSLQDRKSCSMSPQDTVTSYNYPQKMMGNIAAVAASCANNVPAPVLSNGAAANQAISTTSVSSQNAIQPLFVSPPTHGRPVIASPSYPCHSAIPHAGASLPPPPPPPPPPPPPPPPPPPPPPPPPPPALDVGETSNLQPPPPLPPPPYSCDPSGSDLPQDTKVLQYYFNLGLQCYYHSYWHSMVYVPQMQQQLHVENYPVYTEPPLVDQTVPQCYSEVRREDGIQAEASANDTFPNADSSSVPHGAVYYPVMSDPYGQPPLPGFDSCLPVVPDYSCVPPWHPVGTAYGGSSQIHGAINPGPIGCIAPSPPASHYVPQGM
Summary of the method: (§1)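 Lysate from HEK293T cells, 495 µg per sample in Tris/CHAPS/IGEPAL buffer with protease inhibitors, was treated for 3 h in triplicate with fragment at 200 µM or vehicle. Biotin-Ahx-Ub-VS was next added at 0.5 µM final for 1 h. The labelled DUBs were enriched with NeutrAvidin, digested with LysC and trypsin, and run by diaPASEF LC-MS/MS, with values given as average log2 fragment/vehicle ratios by unpaired t-test on global-median-normalised Spectronaut quantities of proteins with ≥2 unique peptides.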

ATXN3 = ATXN3 (UniProt P54252)
Summary of the method: as §1

BAP1 = target: T2, BAP1 (UniProt Q92560)
T2 sequence (whole entry): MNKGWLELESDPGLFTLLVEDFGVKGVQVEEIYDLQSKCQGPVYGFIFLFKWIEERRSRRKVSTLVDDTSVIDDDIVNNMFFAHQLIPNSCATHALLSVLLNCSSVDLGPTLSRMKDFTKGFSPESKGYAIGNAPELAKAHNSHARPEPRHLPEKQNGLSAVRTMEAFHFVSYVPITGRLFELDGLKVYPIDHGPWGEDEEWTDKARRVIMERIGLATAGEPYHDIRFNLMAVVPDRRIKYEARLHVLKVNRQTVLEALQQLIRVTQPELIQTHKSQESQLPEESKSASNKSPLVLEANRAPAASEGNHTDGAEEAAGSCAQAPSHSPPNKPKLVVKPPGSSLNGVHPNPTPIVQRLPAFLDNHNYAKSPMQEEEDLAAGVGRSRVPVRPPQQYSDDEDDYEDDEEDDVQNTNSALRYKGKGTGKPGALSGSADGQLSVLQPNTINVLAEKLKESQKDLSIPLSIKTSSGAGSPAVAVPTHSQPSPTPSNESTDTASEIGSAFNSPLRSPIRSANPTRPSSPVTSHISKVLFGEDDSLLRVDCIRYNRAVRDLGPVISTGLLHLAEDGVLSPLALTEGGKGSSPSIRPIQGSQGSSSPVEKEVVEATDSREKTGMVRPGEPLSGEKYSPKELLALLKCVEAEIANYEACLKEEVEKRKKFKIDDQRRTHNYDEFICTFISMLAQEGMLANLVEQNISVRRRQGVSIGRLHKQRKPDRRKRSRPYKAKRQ
Summary of the method: as §1

EIF3F = EIF3F (UniProt O00303)
Summary of the method: as §1

EIF3H = EIF3H (UniProt O15372)
Summary of the method: as §1

FAM105A = target: T3, FAM105A (UniProt Q9NUU6)
T3 sequence (whole entry): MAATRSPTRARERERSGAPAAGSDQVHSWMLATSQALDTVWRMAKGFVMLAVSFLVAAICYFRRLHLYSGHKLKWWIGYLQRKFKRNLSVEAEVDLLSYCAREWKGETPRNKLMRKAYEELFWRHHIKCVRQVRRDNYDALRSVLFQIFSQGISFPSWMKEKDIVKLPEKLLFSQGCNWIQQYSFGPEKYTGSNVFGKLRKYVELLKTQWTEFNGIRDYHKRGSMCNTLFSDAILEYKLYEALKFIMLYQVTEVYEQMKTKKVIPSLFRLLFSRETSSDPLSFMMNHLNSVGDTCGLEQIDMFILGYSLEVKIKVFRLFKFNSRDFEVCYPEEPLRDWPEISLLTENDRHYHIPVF
Summary of the method: as §1

OTUB1 = OTUB1 (UniProt Q96FW1)
Summary of the method: as §1

OTUD4 = target: T4, OTUD4 (UniProt Q01804)
T4 sequence (whole entry): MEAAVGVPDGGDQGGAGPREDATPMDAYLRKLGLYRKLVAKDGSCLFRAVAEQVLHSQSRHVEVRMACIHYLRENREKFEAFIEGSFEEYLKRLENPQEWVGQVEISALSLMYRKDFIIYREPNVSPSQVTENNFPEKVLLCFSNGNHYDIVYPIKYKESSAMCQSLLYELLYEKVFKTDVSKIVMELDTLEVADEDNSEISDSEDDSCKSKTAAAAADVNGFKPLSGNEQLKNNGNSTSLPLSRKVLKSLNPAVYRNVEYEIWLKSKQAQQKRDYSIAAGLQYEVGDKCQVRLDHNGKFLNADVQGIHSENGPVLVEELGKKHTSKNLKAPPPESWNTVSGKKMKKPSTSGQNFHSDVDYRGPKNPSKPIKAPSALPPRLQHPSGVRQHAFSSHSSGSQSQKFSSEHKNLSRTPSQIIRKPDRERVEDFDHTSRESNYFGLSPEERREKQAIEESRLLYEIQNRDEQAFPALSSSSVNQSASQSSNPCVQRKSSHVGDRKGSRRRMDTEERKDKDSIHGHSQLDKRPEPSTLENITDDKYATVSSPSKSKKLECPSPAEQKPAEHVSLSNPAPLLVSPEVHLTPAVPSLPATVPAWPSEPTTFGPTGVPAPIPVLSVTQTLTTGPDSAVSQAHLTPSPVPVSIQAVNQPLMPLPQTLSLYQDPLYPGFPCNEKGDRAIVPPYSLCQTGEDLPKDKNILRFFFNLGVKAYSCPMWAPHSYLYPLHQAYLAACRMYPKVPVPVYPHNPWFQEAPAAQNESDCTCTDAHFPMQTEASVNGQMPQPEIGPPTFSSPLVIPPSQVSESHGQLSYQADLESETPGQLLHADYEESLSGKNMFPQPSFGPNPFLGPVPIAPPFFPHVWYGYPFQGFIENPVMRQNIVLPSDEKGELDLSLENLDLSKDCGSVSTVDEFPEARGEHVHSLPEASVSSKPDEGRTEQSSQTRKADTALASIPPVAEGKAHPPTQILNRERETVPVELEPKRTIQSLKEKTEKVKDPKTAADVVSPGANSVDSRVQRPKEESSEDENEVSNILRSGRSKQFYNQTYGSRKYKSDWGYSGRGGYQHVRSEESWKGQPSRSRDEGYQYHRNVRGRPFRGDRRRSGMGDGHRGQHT
Summary of the method: as §1

OTUD5 = target: T5, OTUD5 (UniProt Q96G74)
T5 sequence (whole entry): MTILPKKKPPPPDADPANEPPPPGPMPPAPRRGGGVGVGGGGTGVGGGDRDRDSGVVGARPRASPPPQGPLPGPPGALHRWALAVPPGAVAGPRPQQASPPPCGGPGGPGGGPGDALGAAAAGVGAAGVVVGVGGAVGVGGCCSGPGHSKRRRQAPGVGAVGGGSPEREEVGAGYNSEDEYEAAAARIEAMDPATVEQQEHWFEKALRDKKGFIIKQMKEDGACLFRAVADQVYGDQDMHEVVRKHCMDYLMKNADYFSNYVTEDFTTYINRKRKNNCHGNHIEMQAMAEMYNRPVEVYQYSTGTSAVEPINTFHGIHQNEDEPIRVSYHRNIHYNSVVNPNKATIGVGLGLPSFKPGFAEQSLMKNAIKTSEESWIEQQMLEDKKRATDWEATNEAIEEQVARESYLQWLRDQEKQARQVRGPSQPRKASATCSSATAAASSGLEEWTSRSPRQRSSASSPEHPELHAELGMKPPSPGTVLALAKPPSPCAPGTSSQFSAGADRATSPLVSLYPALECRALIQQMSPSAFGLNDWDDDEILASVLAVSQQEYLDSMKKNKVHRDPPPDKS
Summary of the method: as §1

Chain of EIF3F (O00303 whole entry): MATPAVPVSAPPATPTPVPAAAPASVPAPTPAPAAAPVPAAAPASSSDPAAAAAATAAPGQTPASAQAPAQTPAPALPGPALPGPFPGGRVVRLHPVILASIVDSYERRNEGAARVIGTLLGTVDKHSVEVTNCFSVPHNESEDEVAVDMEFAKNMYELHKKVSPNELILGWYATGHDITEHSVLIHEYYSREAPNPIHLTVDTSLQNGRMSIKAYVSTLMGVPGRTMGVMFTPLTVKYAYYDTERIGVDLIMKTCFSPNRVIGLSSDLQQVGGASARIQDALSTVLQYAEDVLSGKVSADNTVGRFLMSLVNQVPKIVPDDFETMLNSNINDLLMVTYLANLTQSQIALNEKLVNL
Chain of EIF3H (O15372 whole entry): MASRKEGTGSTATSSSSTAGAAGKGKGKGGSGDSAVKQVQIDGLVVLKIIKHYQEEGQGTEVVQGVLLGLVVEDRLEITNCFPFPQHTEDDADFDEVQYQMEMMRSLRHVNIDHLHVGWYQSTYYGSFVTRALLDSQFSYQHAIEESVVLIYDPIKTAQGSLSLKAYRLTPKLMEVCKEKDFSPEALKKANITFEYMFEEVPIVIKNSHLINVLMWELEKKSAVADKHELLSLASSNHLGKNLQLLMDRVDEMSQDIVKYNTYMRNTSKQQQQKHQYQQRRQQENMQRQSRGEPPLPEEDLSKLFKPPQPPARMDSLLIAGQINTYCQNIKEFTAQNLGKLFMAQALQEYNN
Chain of ATXN3 (P54252 whole entry): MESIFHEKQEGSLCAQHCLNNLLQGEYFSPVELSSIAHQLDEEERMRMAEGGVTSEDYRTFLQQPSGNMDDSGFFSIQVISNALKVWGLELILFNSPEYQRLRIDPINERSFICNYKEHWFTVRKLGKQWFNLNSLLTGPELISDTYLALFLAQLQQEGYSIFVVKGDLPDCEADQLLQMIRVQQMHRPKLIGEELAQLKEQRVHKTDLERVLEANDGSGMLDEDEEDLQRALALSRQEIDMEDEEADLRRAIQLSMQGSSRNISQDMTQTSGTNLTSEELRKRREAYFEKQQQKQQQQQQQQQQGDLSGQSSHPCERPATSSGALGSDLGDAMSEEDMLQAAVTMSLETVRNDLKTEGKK
Chain of OTUB1 (Q96FW1 whole entry): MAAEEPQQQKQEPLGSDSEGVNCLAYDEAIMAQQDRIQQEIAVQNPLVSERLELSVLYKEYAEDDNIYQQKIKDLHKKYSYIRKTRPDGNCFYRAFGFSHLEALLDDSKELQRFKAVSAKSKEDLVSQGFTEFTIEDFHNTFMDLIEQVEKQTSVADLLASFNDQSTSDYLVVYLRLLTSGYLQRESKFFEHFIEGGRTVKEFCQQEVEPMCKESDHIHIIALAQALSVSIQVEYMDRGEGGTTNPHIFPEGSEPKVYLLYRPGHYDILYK

Row | Structure (SMILES) | log2 ratio of Biotin-Ahx-Ub-VS probe labelling (ALG13) | log2 ratio of Biotin-Ahx-Ub-VS probe labelling (ATXN3) | log2 ratio of Biotin-Ahx-Ub-VS probe labelling (BAP1) | log2 ratio of Biotin-Ahx-Ub-VS probe labelling (EIF3F) | log2 ratio of Biotin-Ahx-Ub-VS probe labelling (EIF3H) | log2 ratio of Biotin-Ahx-Ub-VS probe labelling (FAM105A) | log2 ratio of Biotin-Ahx-Ub-VS probe labelling (OTUB1) | log2 ratio of Biotin-Ahx-Ub-VS probe labelling (OTUD4) | log2 ratio of Biotin-Ahx-Ub-VS probe labelling (OTUD5)
1 | O=C(CCl)NCc1cccc(N2CCCC2=O)c1 | -0.0431 | -0.37 | -3.09 (active) | 0.179 | 0.112 | -0.0389 | 0.122 | -0.18 | -0.358
2 | O=C(CCl)N1CCc2[nH]c3ccccc3c2C1 | -0.37 | -0.343 | -0.875 | -0.00281 | 0.231 | 0.0311 | -0.167 | -0.657 | -1.55 (active)
3 | O=C(CCl)N1CCC(OCc2ccccc2F)CC1 | -0.0579 | -0.708 | -0.64 | -0.319 | -0.284 | -0.178 | -0.00851 | -0.169 | -0.0801
4 | O=C(CCl)Nc1ccc(Cl)c(F)c1 | 0.149 | -1.07 (active) | -3.03 (active) | -0.0742 | 0.246 | -0.175 | -0.259 | -1.33 (active) | -0.992
5 | O=C(CCl)N1CCC(c2ccn[nH]2)C1 (stereo not drawn) | -0.443 | -0.622 | -0.721 | -0.232 | 0.0161 | -0.198 | -0.156 | -0.303 | -0.376
6 | CCN(C(=O)CCl)C1CCCCC1 | 0.0472 | -0.0119 | 0.174 | -0.141 | 0.022 | -0.207 | 0.0443 | -0.12 | -0.00145
7 | O=C(CCl)NCc1ccc2c(c1)OCO2 | 0.0126 | 0.173 | -3.05 (active) | -0.126 | -0.0114 | -0.111 | -0.278 | -0.266 | 0.0579
